Test [1] deals with CRL-7250. Put plainly: Cytotoxic Profiling of Annotated Libraries Using Quantitative High-Throughput Screening (AID 1296008). For max response: % is set by controls: 0 for no effect and ±100 for the full control effect. Note: potency is the fitted concentration of half-maximal effect. The following applies: Five cell lines viability, CellTiter-Glo ATP luminescence, 48-72 h; max response: stronger effect = lower value. In outline:
(§1)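 Compounds were pin-transferred onto cells and incubated 48 or 72 hr at 37 degree Celsius, 95% humidity. CellTiter-Glo was added, plates sat 10 min at room temperature, then ATP-coupled luminescence was imaged as the viability read-out.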

The test system of a further test is HEK293. The description is as above. Particulars: Five cell lines viability, CellTiter-Glo ATP luminescence, 48-72 h; max response: stronger effect = lower value. In outline:
as §1

Test [2] deals with HaCat. The test is described as above. Particulars: Five cell lines viability, CellTiter-Glo ATP luminescence, 48-72 h; max response: stronger effect = lower value. In outline:
as §1

A further test concerns KB-3-1. Described as above. Particulars: Five cell lines viability, CellTiter-Glo ATP luminescence, 48-72 h; max response: stronger effect = lower value. In outline:
as §1

Another test deals with NIH3T3. Described as above. The following applies: Five cell lines viability, CellTiter-Glo ATP luminescence, 48-72 h; max response: stronger effect = lower value. In outline: as §1
The test system of test [3] is CRL-7250. Description: qHTS assay to identify novel small-molecules to repurpose for Merkel cell carcinoma treatment (AID 1296009). The following applies: MCC and control cell lines, CellTiter-Glo viability, 72 h; series mostly up to 44.8 µM. In outline:
(§2)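 Viability readout: ATP luminescence (CellTiter-Glo) after 72 hr drug exposure at 37 degree celsius. Dose-response format was 8 points for NPC and 11 points for MIPE; data normalized to in-plate controls.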

The next test has as its system N140. Description: qHTS profiling for inhibitors of Plasmodium falciparum proliferation (AID 504749). Note: potency is the fitted concentration of half-maximal effect. Particulars: P. falciparum in erythrocytes, SYBR Green DNA, 72 h; series mostly up to 28.7 µM. In outline: (§3)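 Quantitative HTS: compounds pinned into medium, infected erythrocytes added (0.3% parasitemia, 2.5% hematocrit), 72 h culture at 37 C under 5% CO2. Saponin/Triton lysis with SYBR Green I, overnight RT, then fluorescence read.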

In a further test the test system is P93_24. The description is as above. Particulars: P. falciparum in erythrocytes, SYBR Green DNA, 72 h; series mostly up to 28.7 µM. In outline:
as §3

The test system of a further test is P94_40. The description is as above. The following applies: P. falciparum in erythrocytes, SYBR Green DNA, 72 h; series mostly up to 28.7 µM. In outline:
as §3

A further test deals with PAD. The test is described as above. The following applies: P. falciparum in erythrocytes, SYBR Green DNA, 72 h; series mostly up to 28.7 µM. In outline: as §3
The next test deals with PC15. Described as above. The following applies: P. falciparum in erythrocytes, SYBR Green DNA, 72 h; series mostly up to 28.7 µM. In outline:
as §3

The subject of another test is PC26. Described as above. The following applies: P. falciparum in erythrocytes, SYBR Green DNA, 72 h; series mostly up to 28.7 µM. In outline: as §3
The next test has as its system PC49. The test is described as above. Particulars: P. falciparum in erythrocytes, SYBR Green DNA, 72 h; series mostly up to 28.7 µM. In outline: as §3
Another test deals with SC27B. The test is described as above. The following applies: P. falciparum in erythrocytes, SYBR Green DNA, 72 h; series mostly up to 28.7 µM. In outline: as §3
The next test concerns TAB109. The description is as above. The following applies: P. falciparum in erythrocytes, SYBR Green DNA, 72 h; series mostly up to 28.7 µM. In outline:
as §3

Another test concerns TAB113. Described as above. The following applies: P. falciparum in erythrocytes, SYBR Green DNA, 72 h; series mostly up to 28.7 µM. In outline: as §3
The subject of a further test is TAB165. The test is described as above. The following applies: P. falciparum in erythrocytes, SYBR Green DNA, 72 h; series mostly up to 28.7 µM. In outline: as §3
Test [4] concerns HACAT. Description: qHTS assay to identify novel small-molecules to repurpose for Merkel cell carcinoma treatment (AID 1296009). Particulars: MCC and control cell lines, CellTiter-Glo viability, 72 h; at 44.8 µM (top of the series) unless noted. In outline:
as §2

The subject of a further test is HEK293T. The test is described as above. Particulars: MCC and control cell lines, CellTiter-Glo viability, 72 h; at 44.8 µM (top of the series). In outline:
as §2

The subject of another test is W2. Description: qHTS profiling for inhibitors of Plasmodium falciparum proliferation (AID 504749). Note: potency is the fitted concentration of half-maximal effect. The following applies: P. falciparum in erythrocytes, SYBR Green DNA, 72 h; series mostly up to 28.7 µM. In outline:
as §3

Molecules are shown by their SMILES. Values joined by “and” are separate entries in the source; they are usually repeats but may differ in a detail not shown here. Identical values can stand only once. Inconclusive results are not listed. Values without a mark were called inactive. Active and inactive are the calls of the source. Calls come from the whole dose curve; as a rule, active = well fitted inhibition curve with a large enough effect; inconclusive = small, poorly fitted or top-dose-only effect; inactive = flat fitted curve, though single readings scatter.
Note: nearly all actives have a fitted effect of over 60% in size.

As for `CN(C)[C@@H]1C(=O)C(C(N)=O)=C(O)[C@@]2(O)C(=O)C3=C(O)c4c(O)cccc4[C@@](C)(O)[C@H]3C[C@@H]12`, the max response in the test with CRL-7250 [1] was -3.81%; with HEK293 it was -12.7%; in the test with HaCat [2], -13.2% and 4.81%; in the test with KB-3-1, -1.95% and 4.68%; in the test on NIH3T3, -3.21% and -4.63%. For the same molecule, the outcome in the test on CRL-7250 [1] and with CRL-7250 [3] was inactive.

Take `CN(C)CCN(C)CCc1ccc(Cl)c(Cl)c1`: the molecule was classed as inactive in the test on CRL-7250 [1] and in the test on CRL-7250 [3]. Besides, the max response in the test on HEK293 is 0.598%; with HaCat [2], -22.4%; in the test on KB-3-1 it was 0.794%; with NIH3T3, -6.27%.

For the molecule `Cc1sc2c(c1C)C(c1ccc(Cl)cc1)=N[C@@H](CC(=O)OC(C)(C)C)c1nnc(C)n1-2`, the Potency is 372 nM (active) in the test on CRL-7250 [1] and 526 nM (active) in the test on HEK293.

Consider `CC(=O)[C@H]1CC[C@H]2[C@@H]3CC[C@H]4C[C@](C)(O)CC[C@]4(C)[C@H]3CC[C@]12C`, for which the Potency entry in the test with N140, in the test with P93_24, with P94_40, in the test on PAD, in the test with PC15 and in the test with PC26 was “inactive” in each case. The Potency entry in the test with PC49, with SC27B, in the test on TAB109, with TAB113 and in the test on TAB165 was “inactive” in each case. Further, the molecule was called inactive in the test with CRL-7250 [1], in the test on HEK293, with HaCat [2], with NIH3T3, in the test on CRL-7250 [3] and in the test on HACAT [4]. In addition, the molecule was classed as inactive with HEK293T. In addition, the max response in the test on KB-3-1 was -8.61%.

As to `NP(N)(=O)NC(=O)c1ccc(F)cc1`, the Potency result in the test on N140, in the test with P93_24, in the test with P94_40, in the test with PAD, in the test on PC15 and with PC26 was “inactive” in each case. Further, the Potency result with PC49, in the test on SC27B, in the test with TAB109, in the test on TAB113, in the test on TAB165 and in the test with W2 was “inactive” throughout. Also, the outcome in the test on CRL-7250 [1], with HEK293, in the test with HaCat [2], in the test on CRL-7250 [3], with HACAT [4] and in the test with HEK293T was inactive. Also, the max response in the test with KB-3-1 is -13.3%; in the test with NIH3T3 it was 4.85%.

`C[C@H]1O[C@@H](O[C@H]2[C@@H](O)C[C@H](O[C@H]3[C@@H](O)C[C@H](O[C@H]4CC[C@@]5(C)[C@H](CC[C@@H]6[C@@H]5CC[C@]5(C)[C@@H](C7=CC(=O)OC7)CC[C@]65O)C4)O[C@@H]3C)O[C@@H]2C)C[C@H](O)[C@@H]1O`: the Potency in the test on CRL-7250 [1] is 33.5 nM (active) and 48.5 nM (active); with HEK293, 53.1 nM (active) and 61.1 nM (active); in the test on HaCat [2], 266 nM (active); in the test with KB-3-1, 73.1 nM (active) and 137 nM (active). The max response in the test with NIH3T3 was -6.15%.

Consider `Clc1ccc(COC(Cn2ccnc2)c2ccc(Cl)cc2Cl)cc1` (configuration not stated), for which the Potency with N140 was 1580 nM (active); in the test with P93_24 it was 1120 nM (active); in the test with P94_40, 2000 nM (active); with PAD, 2510 nM (active); in the test with PC15 it was 2820 nM (active); in the test with PC26, 1900 nM (active). Further, the Potency in the test on PC49 is 8910 nM (active); with SC27B, 2510 nM (active); with TAB109, 2510 nM (active); with TAB113, 2820 nM (active); in the test on TAB165 it was 708 nM (active); with W2, 1200 nM (active). For the same molecule, the max response in the test on CRL-7250 [1] is 1.02%; in the test with HEK293, -1.16%; with HaCat [2], -11%; in the test on KB-3-1, -10.4% and -10.7%. The molecule was classed as inactive with CRL-7250 [1] and in the test with CRL-7250 [3].
